“And” between values parts separate entries of the source, which are not always exact repeats. Equal entries are not always repeated. Screen size: about 190,000 compounds; about 1,300 (0.68%) were called active. The sample holds actives, similar compounds and a random draw of the others, so the mix is not that of the screen. No stated cut-off is given here; in the data, active means inhibition above about 50%; inactive means the rest.
The compounds below were run against Mannose-6-phosphate isomerase (Homo sapiens) (UniProt P34949) (assay: human PMI inhibitors, high substrate, primary screen, biochemical, fluorescence intensity, high mannose 6-phosphate (AID 1220)). Conditions: recombinant PMI enzyme, coupled fluorescence intensity; at 20 µM; active compounds read high.
Mannose-6-phosphate isomerase (Homo sapiens), sequence (P34949 whole entry, looked up): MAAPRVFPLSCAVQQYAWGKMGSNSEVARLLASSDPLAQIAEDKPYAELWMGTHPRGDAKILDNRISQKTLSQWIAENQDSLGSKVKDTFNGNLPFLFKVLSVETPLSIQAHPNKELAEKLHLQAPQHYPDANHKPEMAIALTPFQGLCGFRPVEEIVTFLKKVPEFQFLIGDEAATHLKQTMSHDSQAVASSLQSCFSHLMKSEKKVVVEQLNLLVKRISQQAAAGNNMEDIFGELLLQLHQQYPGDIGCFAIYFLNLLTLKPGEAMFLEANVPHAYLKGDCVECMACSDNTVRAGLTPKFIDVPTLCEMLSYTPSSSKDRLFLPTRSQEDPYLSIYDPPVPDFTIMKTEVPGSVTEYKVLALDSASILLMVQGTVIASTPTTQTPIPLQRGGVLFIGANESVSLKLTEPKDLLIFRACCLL

inhibition, inactive:
COc1ccc(C(=O)C2C(c3ccc(-c4ccccc4[N+](=O)[O-])o3)NC(=O)NC2(O)C(F)(F)F)cc1 (stereo unspecified) 43.4%
COc1ccc2c(c1O)-c1ccccc1CCN(C)C2 7.3%
C=CCSc1nnc(-c2ccc([N+](=O)[O-])cc2)o1 -2.9%
COc1cccc(C2CC(=O)NC3=C2C(=O)CCC3)c1 (stereo unspecified) -0.9%
O=C(COC(=O)Cc1ccccc1[N+](=O)[O-])NCc1ccccc1Cl -4%
Cn1cc(C(CC(=O)O)C(=O)O)c2ccccc21 (stereo unspecified) 4.1%
CC(=O)Nc1cc(C(=O)N2CCCC2)ccc1S(=O)(=O)c1ccc(Cl)cc1 2.8%
CCOC(=O)C1=C(C)NC(C)=C(C(=O)OC)C1c1cccc([N+](=O)[O-])c1 (stereo unspecified) 9.7% and -2%
O=C1c2ccccc2C(=O)N1CCSc1ncn[nH]1 -12%
C/C(=N\Nc1ccc(F)cc1F)c1ccc(N2CCOCC2)cc1 -144%
CCOC(=O)c1c(-c2ccncc2)csc1N 23.1%
O=C(O)c1ccccc1C(=O)Nc1ccccn1 7.2%
N#Cc1cnc2c(-c3ccccc3)c(-c3ccccc3)nn2c1N 15.3%
O=C(N/N=C\c1c(O)ccc2ccccc12)c1ccc(S(=O)(=O)N2CCCCC2)cc1 -8.7%
O=C(Cn1nnc(-c2ccccc2F)n1)Nc1cccc2ncccc12 -0.5%
Cc1ccc2nc(SCC(=O)Nc3cccc(S(=O)(=O)N(C)C)c3)[nH]c2c1 10.5%
CC(C)CC(=O)OCc1cn(-c2ccccc2)nn1 -8.7%
CCN1CCc2c(OCC(=O)N3CCC(C)CC3)cccc2C1=O -8.8%
Cc1cc(F)ccc1NCc1cc2c(cc1[N+](=O)[O-])OCO2 37.6%
CCOC(=O)C1(Cc2ccc(OC)cc2)CCN(C(=O)CN2CCN(CC)CC2)CC1 12.7%
CCOC(=O)C1=C(c2ccccc2)NC(SC)=C(C#N)C1c1cccnc1 (stereo unspecified) 3.3%
O=C1NC(=Nc2ccccc2)c2ccc([N+](=O)[O-])cc21 -7.3%
Cc1nc2c3cc(F)ccc3n(Cc3ccccc3)c2s1 32.5%
CCn1c(C)nc2cc(C(=O)N/N=C/c3ccccc3C)ccc21 -6.4%
Oc1c(Cl)cc(Cl)cc1C=Nc1ccccc1N1CCCC1 33.7%
COCCNC(=O)/C(C#N)=C/c1cc(C)n(C2CCCCC2)c1C -6.4%
O=C(NC(c1ccc(Cl)cc1)c1cc(Cl)c2cccnc2c1O)c1cccnc1 (stereo unspecified) 2.3%
CCOC(=O)Nc1ccc(Oc2ccccc2)cc1 4.8%
CCOC(=O)c1cnc(SC2CC(=O)N(c3ccc(C)cc3)C2=O)nc1N (stereo unspecified) -5.1%
Clc1cccc(-c2ccc(/C=N/n3cnnc3)o2)c1Cl 1.1%
O=Cc1ccc(-n2cc(C=O)c3ccccc32)cc1 -5.3%
Cc1nc(SCC2(C)CC2(Cl)Cl)n[nH]1 (stereo unspecified) -3.1%
COc1ccc(OCC(=O)N2CCN(c3cccc(C(F)(F)F)c3)CC2)cc1 15.4%
COc1ccc(C(C(=O)NC2CCCC2)N(Cc2ccccc2)C(=O)c2nsc(Cl)c2Cl)cc1 (stereo unspecified) 21.1%
CCCCc1ccc(-n2nnnc2SCC(=O)Nc2cc(OC)c([N+](=O)[O-])cc2C)cc1 10.1%
COc1ccc(OC)c(-n2c(=S)[nH]c3c(sc(=S)n3-c3ccccc3)c2=O)c1 9.2%
CCN(CC)c1ncnc2sc(C(=O)N3CCN(c4ccccc4)CC3)c(C)c12 6.5%
Nc1nnc(N2CCc3ccccc32)s1 6.2%
CC(C)(C)CC(C)(C)c1ccc(O)c(CN2CCN(CCC#N)CC2)c1 4.7%
O=C(OCc1c(F)cccc1Cl)c1cnccn1 11.3%
CCOC(=O)c1c(-c2ccccc2)csc1NC(=S)N(CC)CC 14.7%
O=C(CSCc1nc2ccccc2[nH]1)Nc1ccc(Oc2ccccc2)cc1 10.1%
COc1ccc(-c2cc(C(=O)Nc3cc(C)on3)no2)cc1 -3.1%
CCOC(=O)c1c(C)n(C)c2ccc(O)c(CN3CCC(C)CC3)c12 22.9%
CN1C(=O)/C(=C/C=C2\SCCN2C)SC1=S 29.3%
Oc1ccc(C=Nc2ccc(N3CCOCC3)cc2)c(O)c1 13.7%
O=C(Cc1ccccc1)N/N=C/c1ccc(-c2ccc([N+](=O)[O-])cc2)o1 14.3%
CCN1CCN(C(c2cccs2)C(C)NC(=O)NC2CCCCC2)CC1 (stereo unspecified) 6%
Oc1ccc2c(c1)C1CCCC1(N1CCOCC1)O2 (stereo unspecified) 24.6%
COc1ccc(NC(=O)CSCc2ccc(C)cc2)cc1 1.9%
O=C(Oc1ccc(-c2cnc3ccccc3n2)cc1)c1ccco1 15.4%
C/C(=C\C(=O)Nc1cc(C)on1)c1ccccc1 15.6%
CC(C)CN1C(=O)c2ccc(NC(=O)c3ccco3)cc2C1=O 6.2%
COc1cc(C(=O)O/N=C(\N)c2ccc([N+](=O)[O-])cc2)cc(OC)c1OC 5.3%
Nc1ccc(CCS(N)(=O)=O)cc1 -2.1%
O=C(COC(=O)c1ccncc1)Nc1cc(Cl)c(Cl)cc1Cl 3.3%
COc1cc(OC)c(NC(=O)CC(C)=O)cc1Cl 26.6%
CCOc1cc(NC(=O)CCl)c(OCC)cc1NC(C)=O 20.4%
CCN1CCN(CC(=O)NC2CCCC2)C(=O)C1=O 5.9%
CC(C)(C)NC(=O)NC(=O)CN1CCN(c2ccccc2)CC1 -4.3%
Cc1ccc(S(=O)(=O)N(C)C)cc1NC(=O)COC(=O)c1n[nH]c(=O)c2ccccc12 -8%
O=[N+]([O-])c1ccccc1Nc1ccccc1 -3.7%
CC(=O)N1CCN=C1SCc1ccc(C)cc1 5.8%
O=C1c2ccccc2C(=O)c2c1ccc1c(=O)n(-c3ccccc3)[nH]c21 30.4%
Cc1ccc(S(=O)(=O)/N=C(\c2ccccc2)N(C)S(=O)(=O)c2ccccc2)cc1 -11.9%
COc1ccc(N2CCN(CC(=O)Nc3sccc3C#N)CC2)cc1 18.8%
CCCSc1nc2c3c(sc2c(=O)[nH]1)CC(C)(CC)OC3 (stereo unspecified) 4.6%
Cc1ccc(C(=O)CC2(O)C(=O)N(C)c3ccccc32)s1 (stereo unspecified) 9.4%
N#C/C(=N\Nc1cc(Cl)cc(Cl)c1)c1nnc2n1CCCCC2 14.3%
Cc1ncc(S(=O)(=O)c2ccccc2)c(-c2ccccc2)n1 -4.6%
CCN1CCN(c2cc(C)c3cc(NC(=S)N4CCOCC4)ccc3n2)CC1 13.3%
CCN(Cc1cc(=O)n2ccsc2n1)Cc1nc2ccccc2c(=O)[nH]1 -3.9%
COc1ccc(NC(=O)C(c2cc3c(cc2[N+](=O)[O-])OCO3)N(C)c2ccccc2)cc1 (stereo unspecified) 43.1%
Cc1cc2cc(NC(=O)c3ccco3)ccc2[nH]1 10.8%
O=C(/C(=N/N=C/c1ccc(O)c(O)c1O)c1ccccc1)c1ccccc1 30.5%
O=C(O/N=C1\CCCc2ccccc21)c1cccc(Cl)c1 7.1%
Cc1ccc(S(=O)(=O)Nc2ccc3c(c2)nc(CN2CCCC2)n3C)cc1 -2.1%
COc1cccc(CN(C)C(=O)c2cccnc2SC)c1OC -6.5%
O=C(c1cnn(-c2ccccc2)c1)c1ccccc1O 10.1%

inhibition, active:
NC(=O)C1=C[C@H](c2ccccc2)C[C@H](OCc2ccc(CO)cc2)O1 59.2%
CCOC(=O)N/N=C/c1ccc(N(CC)CC)cc1O 53.3%
Nc1ccc2oc(C3CCCCC3)nc2c1 64%
O=C(NC1=C(Nc2ccc(Cl)cc2)C(=O)c2ccccc2C1=O)c1ccccc1 58%
Nc1ccc2cn[nH]c2c1 53.1%
O=C1C=C(Nc2ccc(O)cc2)CC(c2ccco2)C1 (stereo unspecified) 60.2%
O=C(COC(=O)c1ccncc1)Nc1cc(Cl)ccc1Cl 93.2%
Cc1ccc(N=Cc2cc(Cc3ccccc3Cl)cc([N+](=O)[O-])c2O)c(O)c1 56.5%
COc1ccc2c([N+](=O)[O-])c(Cl)[nH]c2c1 67.9%
COc1ccc(C(=O)/C=C/c2ccc(OC)c(O)c2)c(F)c1 62.5%
CCCn1cc(S(=O)(=O)CC(=O)Nc2ccc(OC)cc2OC)c2ccccc21 56.6%
O=C(O)/C(=C\c1ccc(Cl)c([N+](=O)[O-])c1)c1ccc(S(=O)(=O)N2CCCCC2)s1 57%
COc1cc(CN2CCC(C(=O)NC3CCCC3)CC2)cc(OC)c1O 63.9%
COc1ccc2nc(NC(=O)Nc3cccc4ccccc34)sc2c1 58.6%
CCOC(=O)COc1ccc2ccccc2c1/C=C/[N+](=O)[O-] 54.6%
CC1CCc2c(sc(NC(=O)CSc3nnc(-c4ccccc4)o3)c2C#N)C1 (stereo unspecified) 57.2%
Nc1c(N2CCCC2)cc(Cl)c2nonc12 55.1%
